In the library only some 2.7% were active in any assay of this set; here they are far more common.
rCAG binder: binders of r(CAG) RNA repeats, primary screen, biochemical, fluorescence. r(CAG) RNA repeat, TO-PRO-1 dye displacement fluorescence. inhibition, % at 3 µM. 370,000 tested, 1.3% active. AID 651821, 2012;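 active means inhibition above the plate cutoff, the mean of all test compounds on that plate plus 3 SD, cut at about 35% in these data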;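 further: 0% = DMSO alone and 100% = 100 µM mitoxantrone as full dye displacement; higher means more dye released from RNA so lower well fluorescence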
MsrA inh: bovine MsrA enzyme inhibitors, primary screen, biochemical, absorbance, HTS | AID 651718, 2012 | inhibition, % at 15.5 µM | 360,000 tested, 0.75% active | purified bovine MsrA, absorbance read-out; in the data active means inhibition above about 4.5%;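 further: 0% = vehicle wells with enzyme and 100% = reference inhibitor wells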
NadD block: inhibitors of S. aureus NadD, primary screen, biochemical, colorimetric, uHTS. Nicotinate-nucleotide adenylyltransferase NadD (Staphylococcus aureus N315). purified NadD enzyme, colorimetric absorbance read-out. inhibition, % at 20 µM. 360,000 tested, 0.78% active. AID 602399, 2012; in the data active means inhibition above about 26%
bovine MsrA act: bovine MsrA enzyme activators, primary screen, biochemical, absorbance, HTS | Methionine sulfoxide reductase A (Bos taurus) | purified bovine MsrA, absorbance read-out | AID 602163, 2012 | 360,000 tested, 0.3% active | activation, % at 10.6 µM; in the data active means activation above about 7.5%;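 further: 0% = vehicle and 100% = reference activator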
rCAG binder conf: small molecules binding CAG repeat RNA – biochemical, fluorescence, confirmation; inhibition, % at 3 µM; r(CAG) RNA repeat, TO-PRO-1 dye displacement fluorescence; 4,300 tested, 70% active; shares compounds with rCAG binder;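 active means inhibition above a per-plate cutoff, the mean inhibition of sample wells plus 3 SD, cut at about 35% in these data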;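 further: loss of TO-PRO-1 fluorescence as compound displaces dye from 1x1 AA loop RNA; 0% = DMSO only wells and 100% = 100 µM mitoxantrone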
dCAG dye counter: displacement of TO-PRO-1 from CAG DNA duplex, counter-screen for rCAG RNA repeat binder project, biochemical, fluorescence, TO-PRO-1 dye, d(CAG) DNA oligo; shares compounds with rCAG binder; d(CAG) DNA oligo TO-PRO-1 dye displacement; inhibition, % at 3 µM; 4,300 tested, 94% active; AID 652068, 2013;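 active means inhibition above its plate's cutoff, the mean test-well inhibition plus 3 SD, cut at about 4.8% in these data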;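 further: 0% = DNA dye mix with DMSO and 100% = 100 µM mitoxantrone; hits displace the dye from DNA and so lower well fluorescence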
DNA CAG DR: inhibitors of DNA CAG/GTC TO-PRO-1 complex, dose response, counter-screen for rCAG RNA repeat binder project, biochemical, fluorescence, TO-PRO-1 dye; shares compounds with rCAG binder; DNA CAG/GTC duplex TO-PRO-1 dye displacement fluorescence; IC50, µM; 250 tested, 20% active; AID 686960, 2013; in the data active means IC50 below about 10 µM
Active calls of the source: *; i = inactive; nt = no result shown.

SMILES | rCAG binder | MsrA inh | NadD block | bovine MsrA act | rCAG binder conf | dCAG dye counter | others
COc1ccc(OC)c(/C=N/NC(=O)c2cc(-c3ccc(C)o3)nc3ccccc23)c1 | 45* | 3 | 22 | -3 | 13 | 13*
CC1(C(=O)O)CCCN(C(=O)c2ccc(F)cc2Cl)C1 (stereo unspecified) | 2 | 0 | -4 | -4 | nt | nt
C/C(=N\N=C(/N)SC1CC(=O)N(c2ccc(Br)cc2)C1=O)c1cccs1 (stereo unspecified) | 47* | 1 | 15 | -6 | 77* | 35*
Cc1ccc(C(=O)N2c3ccccc3OCC2C)cc1 (stereo unspecified) | -8 | 0 | -5 | -2 | nt | nt
O=C(O)c1cccc(S(=O)(=O)N(Cc2ccccc2)c2cccc(C(F)(F)F)c2)c1 | 53* | 1 | -2 | 2 | 53* | 12* | DNA CAG DR=>30
CC(C)=CCCC1(C)C=Cc2c(c(C)cc3c2[nH]c2cc(O)ccc23)O1 (stereo unspecified) | 51* | 0 | 0 | 0 | 30 | 15*
CCCc1cc(=O)oc2cc(C)cc(OCC(=O)NC(Cc3ccc(Cl)cc3)C(=O)O)c12 (stereo unspecified) | 45* | 1 | -1 | -2 | 47* | 10* | DNA CAG DR=>30
CCOC(=O)c1ccc(P(=O)(c2ccccc2)c2ccccc2)cc1 | -7 | -2 | -5 | -2 | nt | nt
C=CCSc1nnc(NC(=O)c2cccc(S(=O)(=O)N(C)c3ccccc3)c2)s1 | 48* | 1 | 6 | 3 | 44* | 14*
O=C(CCc1cn(Cc2ccc(F)cc2)c2ccccc12)N1CCOCC1 | -5 | 0 | -6 | -2 | nt | nt
Cc1ccc(-n2cccc2/C=C2/C(=N)N3C(=NC2=O)SN=C3S(C)(=O)=O)cc1 | 89* | 1 | 16 | -7 | 84* | 50*
COc1ccc(S[C@]2(C(=O)N3CCCC3)CC(=O)N(C(=O)/C=C/c3ccccc3)[C@@H]2c2ccc(OC)cc2)cc1 | 13 | nt | nt | nt | nt | nt
Cc1ccccc1S(=O)(=O)NC(=O)C1(C)CCN1C(=O)CC(c1ccccc1)c1ccccc1 (stereo unspecified) | 47* | -2 | 0 | 0 | 33 | 7.0*
CCCC1CCc2c(sc(N)c2C(N)=O)C1 (stereo unspecified) | 6 | 0 | 24 | -2 | nt | nt
O=C(/C=C/c1ccccc1)Nc1cccc(S(=O)(=O)Nc2ccccc2F)c1 | 38* | 0 | 3 | -10 | 40* | 13*
CCCCCCN1CCN(C2CN(Cc3cn(CCCC(=O)OC)nn3)S(=O)(=O)C2)CC1 (stereo unspecified) | -1 | 0 | -2 | -8 | nt | nt
Cc1ccc(C(=O)Nc2ccccc2C(=O)O)cc1S(=O)(=O)Nc1ccc(Br)cc1 | 83* | 0 | 6 | -4 | 86* | 56*
Oc1ccc(-c2csc(Nc3cccc4ccccc34)n2)cc1O | 54* | 0 | 21 | 0 | 55* | 34*
CCOC(=O)/C(C#N)=N/Nc1ccc(S(=O)(=O)N2CCc3ccccc32)cc1 | 40* | 2 | 10 | -3 | 42* | 15*
Nc1ccc(S(=O)(=O)Nc2nccs2)cc1N=Nc1ccccc1[N+](=O)[O-] | 68* | 2 | 15 | -4 | 81* | 48*
O=C(NNS(=O)(=O)c1ccccc1[N+](=O)[O-])c1cc2ccccc2cc1O | 36* | 0 | 4 | -2 | 18 | 7.6*
C[C@H](CCC(=O)O)[C@H]1CC[C@H]2[C@@H]3[C@H](O)C[C@@H]4C[C@H](O)CC[C@]4(C)[C@H]3CC[C@]12C | 37* | -1 | 9 | -11 | 31 | 4
COc1cccc2sc(Nc3nnc(-c4ccc(F)cc4)o3)nc12 | 62* | 2 | 28 | -1 | 72* | 28* | DNA CAG DR=>30
NNC(=S)Nc1cccc(-c2n[nH]c(=S)o2)c1 | 51* | 2 | -1 | -8 | 18 | 6.8*
CCCC[C@@H]1CNCCN1CC1(c2ccccc2)CC1 | 11 | 1 | -6 | -2 | nt | nt
SMILES | rCAG binder | MsrA inh | NadD block | bovine MsrA act | rCAG binder conf | dCAG dye counter | others
CCc1nnc(NS(=O)(=O)c2ccc(NCc3cc(Cl)cc(Cl)c3O)cc2)s1 | 70* | -1 | 7 | 2 | 37* | 9.5*
O=C(Nc1cccc(Cl)c1Cl)c1cc(S(=O)(=O)NCCc2ccccc2)ccc1F | 7 | 1 | -8 | -4 | nt | nt
N#Cc1c(NC(=O)C2CC(Cl)=CCC2C(=O)O)sc2c1CCCC2 (stereo unspecified) | 34 | 1 | -4 | -3 | nt | nt
Cc1cccc(OCCCC(=O)Nc2ccc(S(=O)(=O)Nc3onc(C)c3C)cc2)c1C | 59* | -1 | 2 | -2 | 32 | 8.5*
CCc1ccc(-n2cccc2/C=C2/C(=N)N3C(=NC2=O)SN=C3S(C)(=O)=O)cc1 | 94* | 1 | 28 | -5 | 91* | 72*
O=C(Nc1cc([N+](=O)[O-])ccc1O)c1ccc2c(c1)C(=O)N(Cc1ccco1)C2=O | 83* | 0 | 5 | -4 | 64* | 25*
C[C@@H]1COc2cc(Br)ccc2S(=O)(=O)N1Cc1cn(CCC2OCCCO2)nn1 | 3 | nt | nt | nt | nt | nt
O=C(COc1cccc(C(F)(F)F)c1)Nc1nnc(C2CC2)s1 | 2 | -1 | -3 | -1 | nt | nt
C[C@H](CO)N1C[C@H](C)[C@@H](CN(C)C(=O)c2ccc(N3CCN(C)CC3)cc2)OCc2cnnn2CCCC1=O | -1 | 0 | -3 | -4 | nt | nt
Cn1c(=O)n(C)c2cc(/C=N/NC(=O)c3ccc(Cl)cc3Cl)ccc21 | -1 | 4 | -4 | -3 | nt | nt
N#C/C(=C\c1ccc(O)c([N+](=O)[O-])c1)c1nc2ccccc2s1 | 88* | 2 | 8 | -2 | 82* | 43*
CCOc1ccccc1NC(=O)CSc1nc(=O)n(CCCN2CCOCC2)c2c1CCCC2 | -6 | 0 | 0 | -2 | nt | nt
COc1ccc(OC)c(/C=C2\Oc3cc(OCC(=O)N4CC(O)C[C@H]4C(=O)O)ccc3C2=O)c1 (stereo partly specified) | 42* | 4 | -4 | -5 | 33 | 5.9*
Cc1ccc(N=C2S/C(=C/c3cccc(OCC(=O)O)c3)C(=O)N2C)cc1C | 58* | 3 | 4 | -12 | 64* | 23*
CC(=O)Oc1cc2c3c(c1)/C(=C1/SC(=S)NC1=O)C(=O)N3C(C)(C)C=C2C | 59* | -2 | 15 | -2 | 92* | 73*
